Reference: PubChem BioAssay
Results filed as inconclusive are left out. Calls of active or inactive are those of the source.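 The calls were made as follows, unless noted: active = viability loss from added drug above about 55%, and viability with drug at most 40%, in both replicates (limit read from the data, passing the limit was not always enough); inconclusive = both conditions met in only one replicate; inactive = neither replicate meets both conditions.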

What was measured:
[1] = reducers of endogenous Her2 protein level, primary screen, SKBR3 breast tumor cells, AlphaScreen, ATP viability (AID 461;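 active = Her2 level under about 52% in both replicate screens, with viability over 70% of control, limit read from the data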;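 as to Her2 level: lower value means less Her2 protein in the cells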;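 as to viability: percent of carrier control wells set as 100% viability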); details: 18-24 h, measured here: SKBR3 viability, ATP luminescence, at 10 µM
[2] = target: Receptor tyrosine-protein kinase erbB-2 (Homo sapiens) (UniProt P04626); test: as above; details: 18-24 h, at 10 µM, stronger effect = lower value
Sequence of Receptor tyrosine-protein kinase erbB-2 (Homo sapiens) (P04626 whole entry, looked up): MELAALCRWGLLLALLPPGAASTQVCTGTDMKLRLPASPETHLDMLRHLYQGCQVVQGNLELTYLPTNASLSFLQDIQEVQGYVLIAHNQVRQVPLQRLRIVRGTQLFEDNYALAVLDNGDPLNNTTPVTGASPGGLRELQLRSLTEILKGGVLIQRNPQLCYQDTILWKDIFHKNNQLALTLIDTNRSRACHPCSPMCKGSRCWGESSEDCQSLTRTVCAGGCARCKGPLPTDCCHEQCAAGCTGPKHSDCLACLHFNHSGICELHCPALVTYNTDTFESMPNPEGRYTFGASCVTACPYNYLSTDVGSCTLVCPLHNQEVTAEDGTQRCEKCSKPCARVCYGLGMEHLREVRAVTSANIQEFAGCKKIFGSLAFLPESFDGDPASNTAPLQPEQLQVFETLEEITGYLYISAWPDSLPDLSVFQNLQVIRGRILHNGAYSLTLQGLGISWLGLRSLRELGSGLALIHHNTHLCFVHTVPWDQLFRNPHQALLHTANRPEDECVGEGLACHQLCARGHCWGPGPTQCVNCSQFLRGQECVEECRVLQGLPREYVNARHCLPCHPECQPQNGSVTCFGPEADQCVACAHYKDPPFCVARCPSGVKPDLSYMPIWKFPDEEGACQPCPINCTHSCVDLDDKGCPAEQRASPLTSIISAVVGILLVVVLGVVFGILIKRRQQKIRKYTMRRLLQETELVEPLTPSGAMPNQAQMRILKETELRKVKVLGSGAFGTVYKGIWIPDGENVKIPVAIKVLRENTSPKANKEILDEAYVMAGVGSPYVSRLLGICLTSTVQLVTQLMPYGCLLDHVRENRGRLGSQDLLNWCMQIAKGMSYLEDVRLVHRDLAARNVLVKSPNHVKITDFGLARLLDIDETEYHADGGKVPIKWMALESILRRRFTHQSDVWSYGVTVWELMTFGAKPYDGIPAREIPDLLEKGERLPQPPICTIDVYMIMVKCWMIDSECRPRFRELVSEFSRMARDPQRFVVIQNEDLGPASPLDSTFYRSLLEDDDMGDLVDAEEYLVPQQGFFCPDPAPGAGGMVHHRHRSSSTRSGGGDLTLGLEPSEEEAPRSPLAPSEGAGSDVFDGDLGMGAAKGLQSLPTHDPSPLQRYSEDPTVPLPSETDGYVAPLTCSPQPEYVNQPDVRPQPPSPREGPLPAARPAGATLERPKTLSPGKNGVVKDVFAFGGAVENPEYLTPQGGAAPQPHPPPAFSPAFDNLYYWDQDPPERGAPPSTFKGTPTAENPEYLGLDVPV

[3] = SK-BR-3 cell growth inhibitors, pilot screen, 24 h, human (AID 572;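 active = viability at or below 10% of carrier control in both of two separate runs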;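 also: compound exposure lasted between 18 and 24 h rather than exactly 24 h; 100% = carrier-treated control wells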); details: SK-BR-3 viability, CellTiter-Glo luminescence, at 10 µM, stronger effect = lower value
[4] = HUVEC growth inhibition – cell-based, human, primary screen (AID 575;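 active = viability at or below 30% in both replicate assays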;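 also: 100% = median of untreated cell wells with 0.1% DMSO on each plate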); details: HUVEC proliferation, CellTiter-Glo luminescence, 72 h; at 10 µM; stronger effect = lower value
[5] = growth inhibitors of H69AR lung tumor, primary screen, human, duplicate replicates (AID 580;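 active = viability at or under a set limit in both replicates, limit being median viability minus 3 SD, cut at about 48% in these data, passing the limit was not always enough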;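 also: 100% = mean luminescence of untreated wells and 0% = no signal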); details: H69AR lung tumor cells viability, ATP luminescence, 72 h; at 10 µM; stronger effect = lower value
[6] = reversal of MRP1-mediated doxorubicin resistance, pilot screen, H69AR cells, doxorubicin co-treatment (AID 601); details: CellTiter-Glo, 72 h, at 10 µM; for differential viability (reversal): stronger effect = higher value
[7] = 384-well plate pilot, post-Golgi transport modulator project, inhibition of yeast transport mutant growth (AID 636; in the data active = inhibition above about 31%); details: absorbance 615 nm, about 18 h, stronger effect = higher value
[8] = growth suppression of yeast trafficking mutant, preliminary HTS, modulators of trafficking downstream of Golgi apparatus project, 1536-format plate, OD 615 nm (AID 637; in the data active = inhibition above about 30%); details: yeast transport mutant growth, absorbance 615 nm, 18 h; stronger effect = higher value
[9] = OD615 S. cerevisiae growth inhibition, permissive medium, pilot counter-assay, permissive growth control for S. cerevisiae lifespan shortening project (AID 705;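 active = growth inhibition above 25% in both replicates, a cutoff set 3 SD above the mean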); details: OD615, 24 h, at 10 µM, stronger effect = higher value
[10] = Restrictive medium S. cerevisiae growth inhibition, OD615, pilot screen of yeast lifespan reduction project, restrictive growth control (AID 706;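 active = growth inhibition above a set limit, 3 SD over mean compound inhibition, in both replicates, cut at about 43% in these data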;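 also: modified DeaD lifespan yeast strain shifted to restrictive glucose medium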); details: OD615, 48 h, at 10 µM, stronger effect = higher value
[11] = viability gain of MRP-1-high H69AR cells under doxorubicin, pilot screen, MRP-1 activator project, CellTiter-Glo, duplicate (AID 807;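 active = viability increase at or above a cutoff of the median across tested compounds plus 3 SD, cut at about 8.5% in these data, passing the limit was not always enough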;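 also: compound pretreatment 18-22 h then 72 h combined with doxorubicin; 0% = doxorubicin alone and 100% = vehicle without doxorubicin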); details: H69AR viability with doxorubicin, CellTiter-Glo luminescence; at 10 µM; stronger effect = higher value
[12] = growth suppression of beta-catenin knockout HCT116, pilot screen, human colon tumor cells (AID 823;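 active = cell viability at or below a set limit in both duplicate runs, the limit being the all-compound median minus 4 SD, cut at about 23% in these data, passing the limit was not always enough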;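 also: 0% = wells killed by 20 µM Hyamine and 100% = untreated DMSO cell wells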); details: CellTiter-Glo, 60 h, at 10 µM, stronger effect = lower value
[13] = growth suppression of PTEN-deleted HCT116, pilot screen, cell-based, HCT116 clonal line, CellTiter-Glo (AID 824;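 active = viability at or below 27.92% in each of two runs, the all-compound median minus 4 SD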;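 also: 0% = 20 µM Hyamine control and 100% = vehicle cell control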); details: 60 h, at 10 µM, stronger effect = lower value
[14] = inhibitors of the yeast RAM network, pilot screen, dse1pr::URA3 reporter, 5-FOA selection (AID 869;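 active = inhibition over a set limit, the all-compound mean plus 3 SD, in both replicate runs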;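 also: 0% = DMSO wells with no growth and 100% = 10 µM 1-NA-PP1 with full growth; RAM network block rescues cells from 5-FOA so hits raise OD615 growth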); details: S. cerevisiae dse1pr::URA3 5-FOA growth, OD615, 2 d; at 10 µM; stronger effect = higher value; strain carries analog-sensitive mutant Cbk1 kinase
[15] = RAM signaling pathway blockade in yeast – S. cerevisiae, Pdr1DBD-CYC8 efflux-inhibited sensitized strain, primary screen (AID 1298;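 active = RAM network inhibition above 8.4% in each of two replicates, 3 SD over the compound average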;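 also: 0% = DMSO untreated cells without growth and 100% = 10 µM 1-NA-PP1 full growth; higher means more yeast growth rescued from 5-FOA killing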); details: S. cerevisiae cbk1-as DSE1-URA3 strain, 5-FOA growth OD615, 2 d; at 50 µM; stronger effect = higher value
[16] = H69AR cells + 2 uM doxorubicin, measured here: viability with 2 uM doxorubicin, stronger effect = lower value
[17] = H69AR cells, compound alone cytotoxicity

SMILES | viability [1] [%] | Her2 level [2] | viability [3] | viability [4] | viability [5] | differential viability (reversal) ([6]; H69AR cells + 2 uM doxorubicin) | viability [6, 16] [%] | viability [6, 17] [%] | inhibition [7] | inhibition [8] | growth inhibition [9] | growth inhibition [10] | viability increase [11] | viability [12] | viability [13] | inhibition [14] | RAM network inhibition [15]
CCCCOCCCNC(=O)c1ccc(NC(C)=O)cc1 | 108 | 133% (inactive) | 108% (inactive) | 86.3% (inactive) | 96.6% (inactive) | 10% (inactive) | 86.6 | 96.6 | 1.04% (inactive) | -10.7% (inactive) | -9.19% (inactive) | -26.5% (inactive) | 0.09% (inactive) | 104% (inactive) | 97.4% (inactive) | 1.42% (inactive) | -0.63% (inactive)
Cc1ccc(S(=O)(=O)NCCSc2nnnn2-c2ccc(C(N)=O)cc2)cc1 | 116 | 101% (inactive) | 116% (inactive) | 126% (inactive) | 101% (inactive) | -1.94% (inactive) | 103 | 101 | 0.53% (inactive) | -2.17% (inactive) | -3.29% (inactive) | -2.84% (inactive) | -1.69% (inactive) | 92.1% (inactive) | 89.8% (inactive) | -0.71% (inactive) | 1.74% (inactive)
O=C(C1CCN(c2nnc(-n3cccc3)s2)CC1)N1CCc2ccccc2C1 | 88 | 93.5% (inactive) | 88% (inactive) | 58.6% (inactive) | 77.9% (inactive) | 1.77% (inactive) | 76.1 | 77.9 | -0.26% (inactive) | -6% (inactive) | 1.58% (inactive) | 1.25% (inactive) | -1.4% (inactive) | 97% (inactive) | 94.1% (inactive) | 3.21% (inactive) | 6.43% (inactive)
Cc1cc(C)nc(NC(=O)c2cnc3sccn3c2=O)n1 | 106 | 88.5% (inactive) | 106% (inactive) | 90.5% (inactive) | 96.5% (inactive) | -8.39% (inactive) | 105 | 96.5 | -4.67% (inactive) | 4.5% (inactive) | -12.5% (inactive) | -10.7% (inactive) | -1.3% (inactive) | 97.7% (inactive) | 98.3% (inactive) | 0.9% (inactive) | 0.52% (inactive)
CCCCN=CC1=C(O)C(C(=O)OC)C(C)(C)CC1=O (configuration not stated) | 79 | 93.5% (inactive) | 79% (inactive) | 104% (inactive) | 91.4% (inactive) | 4.54% (inactive) | 86.9 | 91.4 | 1.03% (inactive) | 25.8% (inactive) | -1.01% (inactive) | -5.23% (inactive) | -0.63% (inactive) | 93.8% (inactive) | 93.9% (inactive) | 0.72% (inactive) | 1.5% (inactive)
CCOC(=O)c1ccc(NC(=O)CC2SC(=NC)N(C)C2=O)cc1 (configuration not stated) | 107 | 88.5% (inactive) | 107% (inactive) | 110% (inactive) | 105% (inactive) | 16.6% (inactive) | 88.7 | 105 | -3.03% (inactive) | -1.9% (inactive) | 6.34% (inactive) | 11.4% (inactive) | -0.46% (inactive) | 101% (inactive) | 97.8% (inactive) | 2.03% (inactive) | 2.16% (inactive)
